Entries with a potency or affinity are not part of this list. Activity calls are given as the source filed them. No rule for the calls is given here.
Assay: COV434 cell viability loss – plate reader, dry powder, SA7, cytotoxicity control for PAX8 inhibitor project, dose response (AID 743145)
Conditions: series mostly up to 35 µM

| Compound | outcome |
| --- | --- |
| N#C[C@H]1[C@@H](c2ccc(C#CC3CCCCC3)cc2)[C@@H](CO)N1S(=O)(=O)c1ccccc1 | inactive |
| CCc1cnc(N2[C@@H](C#N)[C@@H](c3ccc(C#CC(C)C)cc3)[C@@H]2CO)s1 | inactive |
| C[C@H](CO)N1C[C@H](C)[C@H](CN(C)C(=O)Nc2ccc(-c3cccs3)cc2)OCc2cnnn2CCCC1=O | inactive |
| C[C@@H]1CN([C@@H](C)CO)S(=O)(=O)c2ccc(C#C[C@@H](C)O)cc2O[C@H]1CN(C)Cc1ccc(-c2ccccc2)cc1 | inactive |
| Cc1ccccc1OCC(=O)Nc1cccc(C(=O)O)c1 | inactive |
| COc1cccc(C#Cc2ccc([C@H]3[C@@H](C#N)N(C(=O)c4ccccn4)[C@@H]3CO)cc2)c1 | inactive |
| O=C(CN1C(=O)c2ccccc2S1(=O)=O)c1ccc(Cl)cc1Cl | inactive |
| COC(=O)[C@@]1(CCS(=O)(=O)c2ccccc2)N=C(c2ccc(OCCCO)cc2)O[C@H]1c1ccccc1 | inactive |
| C[C@H](CO)N1C[C@H](C)[C@@H](CN(C)Cc2ccc(-c3ccccc3)cc2)Oc2ccc(NC(=O)C3CC3)cc2CC1=O | inactive |
| COc1ccc(S(=O)(=O)Nc2ccc3c(c2)CC(=O)N([C@@H](C)CO)C[C@@H](C)[C@@H](CN(C)Cc2ccc(-c4ccccc4)cc2)O3)cc1 | inactive |
| O=C(NCCc1ccccc1)c1ccc2c(c1)OCCCO2 | inactive |
| O=C1/C(=C/c2cccc(Br)c2)SC(=S)N1CCC(=O)N(CCO)c1ccccc1 | inactive |
| CC(=O)N1CCOc2ccc(S(=O)(=O)N3CCN(c4cccc(C(F)(F)F)c4)CC3)cc21 | inactive |

— PubChem BioAssay AID743145 (Broad Institute, 2013)
